Assay outcomes as filed in PubChem BioAssay.
TDP1 cell noCPT – qHTS for Inhibitors of human tyrosyl-DNA phosphodiesterase 1 (TDP1): qHTS in cells in absence of CPT. DT40 Tdp1-/- hTDP1 cells, no CPT, ATP luminescence, 48 h. Potency, µM (highest dose often 46.2 µM), actives largely listed as inhibitors. 420,000 compounds, 15% hits. AID 686978, 2013; also: nearly all actives have a fitted effect of over 55% in size
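Camptothecin absent (DMSO only). Human TDP1-complemented DT40 knockout cells, 400 cells/well, 37 °C for minimum 48 hr; ATP measured via CellTiter-Glo, 30 min dark incubation, luminescence.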
Gal4-VP16 FLuc – Gal4-VP16 reporter inhibition counter-screen; Drosophila S2 Gal4-VP16 UAS-luciferase, luminescence, 20 h; Potency, µM (titrated, usually from 53.6 µM), most hits filed as inhibitors; AID 2546; 310,000 compounds, 3.5% hits;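 also: Gal4-VP16 expression switched on by copper sulfate through the metallothionein promoter; nearly all actives have a fitted effect of over 50% in size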
ELG1 repair inh – inhibitors of ELG1-dependent DNA repair in HEK293T cells. HEK293T ELG1-luciferase reporter, luminescence, 16 h; DNA damage induced by 5-fluorouridine. Potency, µM (series often up to 46.1 µM), most hits filed as inhibitors. 330,000 compounds, 2.3% hits. AID 504467; also: nearly all actives have a fitted effect of over 55% in size
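5-Fluorouridine DNA damage + compound/DMSO, 2,000 cells/well, 16 h, 37 °C/5% CO2. ONE-Glo, 30 min RT, luminescence. Readout = decrease in reporter signal.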
ALOX12 inh – blocks human arachidonate 12S-lipoxygenase. P18054. purified 12hLO, xylenol orange hydroperoxide absorbance. Potency, µM (top dose mostly 108 µM), usual class: inhibitors. 580,000 compounds, 1.1% hits. AID 1671190
Target sequence (P18054 whole entry, looked up): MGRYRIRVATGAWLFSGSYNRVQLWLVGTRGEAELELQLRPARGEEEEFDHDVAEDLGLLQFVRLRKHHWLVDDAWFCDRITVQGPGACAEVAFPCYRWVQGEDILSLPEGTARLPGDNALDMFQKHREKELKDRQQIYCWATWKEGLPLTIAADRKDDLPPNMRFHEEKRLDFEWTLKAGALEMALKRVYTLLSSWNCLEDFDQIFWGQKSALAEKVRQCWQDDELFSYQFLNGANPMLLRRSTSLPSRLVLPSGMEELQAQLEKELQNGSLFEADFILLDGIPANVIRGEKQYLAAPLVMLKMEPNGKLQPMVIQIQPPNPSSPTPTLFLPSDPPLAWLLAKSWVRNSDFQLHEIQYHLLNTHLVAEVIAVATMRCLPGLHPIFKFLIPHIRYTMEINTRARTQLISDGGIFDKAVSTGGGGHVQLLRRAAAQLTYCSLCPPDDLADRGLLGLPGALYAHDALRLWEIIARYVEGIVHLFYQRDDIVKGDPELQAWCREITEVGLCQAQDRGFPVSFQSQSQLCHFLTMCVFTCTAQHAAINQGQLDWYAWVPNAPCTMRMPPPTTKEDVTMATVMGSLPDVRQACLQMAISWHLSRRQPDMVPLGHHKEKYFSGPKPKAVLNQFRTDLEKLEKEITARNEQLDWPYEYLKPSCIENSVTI
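Purified human 12hLO (150 nM final) in 25 mM Hepes, 0.01% Triton X-100, pH 7.0 was preincubated 15 min at room temperature with compound. Then 40 uM arachidonic acid was added, 30 min. Hydroperoxide was read by Fe-XO absorbance ratio 573/405 nm.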
TDP1 cell CPT – DT40-hTDP1 cell growth loss with CPT | 420,000 compounds, 12% hits | chicken DT40 Tdp1-/-;hTDP1 cells + 20 nM CPT, ATP luminescence, 48 h | Potency, µM (top dose mostly 46.2 µM), actives largely listed as inhibitors; also: nearly all actives have a fitted effect of over 55% in size
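Chicken DT40 Tdp1-/- cells complemented with human TDP1, 400 cells/well, exposed to compounds plus 20 nM camptothecin for at least 48 h at 37 C; viability read as ATP content by CellTiter-Glo luminescence.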
RORgamma inh – blocks mouse ROR gamma transcriptional activity; P51450; Drosophila S2 Gal4-RORgamma UAS-luciferase reporter, 20 h; Potency, µM (series often up to 53.6 µM), usual class: inhibitors; 310,000 compounds, 5.4% hits; also: nearly all actives have a fitted effect of over 60% in size
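Drosophila S2 cells stably expressing Gal4-DBD/mouse RORγ fusion under metallothionein promoter plus UAS-luciferase; compound 1 h, then 700 uM CuSO4 induction for 20 h at ambient temperature; inhibition read as reduced luminescence.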
Numbers stand for hits; i = inactive; ? = inconclusive; nt = not tested or not shown; [ ] = remark or other dose. The list is not random: actives were taken first. Their share in the collection is about 15%. Calls follow the shape of the dose curve; as a rule, active = well fitted curve in the direction sought with a large enough effect; inconclusive = small, poorly fitted or top-dose-only effect, or another doubt; inactive = no such curve, though single readings can be large; an effect the other way counts as inactive or inconclusive.

SMILES	TDP1 cell noCPT	Gal4-VP16 FLuc	ELG1 repair inh	ALOX12 inh	TDP1 cell CPT	RORgamma inh
Cc1nnnn1/C(=C\c1ccccc1)C(=O)OCC(=O)NC(C)(C)C	10µM	20µM	16µM	i	16µM	13µM
CN(Cc1ccccc1)Cc1nc2c(c(=O)n(C)c(=O)n2C)n1CCc1ccccc1	18.4µM	nt	nt	i	13µM	nt
S=C(NCc1ccccc1)NCc1ccccc1Cl	i	20µM	i	?	i	13µM
CCOC(=O)[C@]12CCC=C1N(Cc1ccc(Cl)cc1Cl)C(=O)[C@H](CC(=O)N1CCN(C(=O)c3ccco3)CC1)C2	16µM	nt	nt	i	16µM	nt
CC(C)N1CCc2c(C#N)c(NCc3cccnc3)n3cnnc3c2C1	nt	nt	nt	i	nt	nt
Cc1ccc(C(=O)N2C(C(=O)NCC(C)C)COC23CCN(C(=O)c2cccc(Cl)c2)CC3)cc1 (configuration not stated)	nt	nt	nt	i	nt	nt
CC[C@H]1CN(C(=O)C(C)(C)C)CC[C@H]1CC(=O)Nc1ccccc1	nt	nt	nt	i	nt	nt
CCCn1cnc2c1CN(S(=O)(=O)c1ccc(F)cc1)[C@H](C(=O)OC)C2	nt	nt	nt	i	nt	nt
COc1ccccc1C(=O)N1CCC(Cc2n[nH]c(C)n2)CC1	nt	nt	nt	i	nt	nt
CCN(CC)c1ccc(/C=N/NC(=O)c2cccc(S(=O)(=O)Nc3ccccc3OC)c2)cc1	i	8.91µM	i	i	i	6.31µM
CCN(C(=O)c1cccc(NC(=O)c2ccccc2)c1)C1CCCCC1	?	i	i	i	15µM	i
Cn1c(N)c(C(=O)COC(=O)c2cc(C(F)(F)F)nc3ccccc23)c(=O)n(Cc2ccccc2)c1=O	?	i	i	nt	23.1µM	i
CCCN(CC(=O)Nc1ccccc1C)C(=O)c1ccc2ccccc2n1	?	nt	i	i	?	nt
COC(=O)c1ccc(C)c(NC(=O)c2nn(C(C)C)c(=O)c3ccccc23)c1	nt	nt	nt	i	nt	nt
COc1ccc(NC(=O)CSc2nc(-c3ccco3)cc(C(F)(F)F)n2)c(OC)c1	i	nt	nt	i	i	nt
CSc1ccc(C(=O)C2CCCN(C(=O)c3cccnc3SC)C2)cc1 (configuration not stated)	16µM	i	i	i	?	i
COc1ccc(Cl)cc1C(=O)NNC(=S)NC(=O)c1ccc(F)c(F)c1	?	11µM	i	nt	i	7.1µM
CC1CCC(N2CC(=O)N(C3CCCC3)C(c3ccc(Cl)cc3)C2=O)CC1 (configuration not stated)	16µM	nt	nt	i	?	nt
CCCCNCCCOc1ccc(C)cc1Br	16.4µM	i	i	i	18.4µM	i
COc1cccc(N=Nc2c(N)[nH]n3c(=O)cc(-c4ccccc4)nc23)c1	7.3µM	i	i	i	9.2µM	i
CC(=O)C1=NN(c2ccccc2)C(c2cccs2)N1c1ccccc1 (configuration not stated)	nt	?	?	nt	nt	i
O=C([C@@H]1C[C@H](F)CN1S(=O)(=O)Cc1ccc(Cl)cc1)N1CCCCC1	nt	nt	nt	i	nt	nt
CCC(C)(C)n1nnnc1CN(Cc1ccc(Cl)cc1)Cc1ccco1	?	?	?	i	?	i
Oc1cccc(CN2CCOCC2)c1O	?	nt	nt	?	26µM	nt
O=C(C(=Cc1ccc(F)cc1)c1ccccc1)c1ccc(O)cc1	?	nt	nt	?	i	nt
SMILES	TDP1 cell noCPT	Gal4-VP16 FLuc	ELG1 repair inh	ALOX12 inh	TDP1 cell CPT	RORgamma inh
CC(=O)C1=C(O)CCCC1=NCc1nc2ccccc2[nH]1	?	i	i	i	i	i
CO[C@H]1C(=O)N(C(C)C)[C@H]1C1CCN(C(=O)CCc2nc3ccccc3s2)CC1	nt	nt	nt	i	nt	nt
COc1cc(C(=O)N(C)Cc2nc3ccccc3c(=O)[nH]2)cc(Cl)c1OCC(N)=O	nt	nt	nt	i	nt	nt
CC(C)CC1CC(C)(c2csc(NNC(=O)c3ccccc3)n2)OC1=O (configuration not stated)	?	i	?	?	?	10µM
O=C(NC(=S)Nc1ccccc1N1CCOCC1)c1ccco1	?	14.1µM	i	i	?	14.1µM
NC1CCN(C(=O)C2CCCN(c3nc(-c4ccccc4)nc4c3CCC4)C2)CC1 (configuration not stated)	nt	nt	nt	i	nt	nt
COc1cccc(Cn2c(-c3nonc3N)nc3ccccc32)c1	2.9µM	i	i	i	2.9µM	i
COc1ccccc1/C=C\C(=O)NCC(=O)N/N=C/c1cccc(OC)c1O	7.3µM	7.1µM	i	i	7.3µM	4.5µM
Nc1ncccc1C(=O)OCC(=O)N1CCN(S(=O)(=O)c2ccc(Cl)cc2)CC1	?	nt	9.2µM	i	?	nt
COc1ccc(Cn2ccc(=O)c(Cc3c(Cl)cccc3Cl)c2C)cc1	?	16µM	i	i	i	16µM
CN1C(=O)c2cccc3c(S(=O)(=O)Nc4ccccn4)ccc1c23	?	?	?	?	?	i
S=C(NCCCN1CCOCC1)Nc1ccc(N2CCOCC2)cc1	i	i	i	i	i	i
CCCN(CC(=O)Nc1ccccc1OC)C(=O)C1CCCC1	20.6µM	nt	i	i	?	nt
N#CC(C(=O)NCc1ccccc1)=C1CCCCC1	nt	nt	nt	i	nt	nt
COc1ccccc1NC(=O)c1cc2c(=O)n(Cc3cccs3)ccc2nc1C	23.1µM	nt	nt	i	?	nt
O=C(CCc1ncc(-c2ccc(F)cc2)o1)N1CCSCC1	nt	nt	nt	i	nt	nt
COc1cccc2c(N/N=C/c3ccc(O)c(O)c3)cc(C)nc12	i	i	?	20µM	i	?
N=c1n(N)c2ccccc2n1CC(=O)c1ccc(Br)cc1	20.6µM	i	?	i	23.1µM	i[1.91 µM]
O=C(Cc1ccc(-c2ccccc2)cc1)N1CC(COc2ccccc2)C2(C1)CN(C(=O)c1cn[nH]c1)C2 (configuration not stated)	nt	nt	nt	i	nt	nt
COc1ccc(NC(=O)Cn2nnc(-c3ccccc3)c2COc2ccc3ccccc3c2)cn1	23µM	nt	nt	i	21µM	nt
CCN(CC)S(=O)(=O)c1ccc(O)c(NS(=O)(=O)c2ccccc2F)c1	i	i	i	i	?	10µM
CCC(=O)N1Cc2cc(C(=O)NCC(F)(F)F)nc(-c3cccc(-c4cncnc4)c3)c2[C@H]1CCO	i	nt	nt	?	i	nt
COc1cc(-c2ccc3oc(-c4cccc(C)c4)c(C#CC4(O)CCCCC4)c3c2)cc(OC)c1OC	16µM	nt	i	i	16µM	nt
Cc1nc(N2CCC(C(=O)NCC3CCCCC3)CC2)cc(C(F)(F)F)n1	nt	nt	nt	i	nt	nt
COc1ccccc1CNC(=O)COC(=O)c1cccnc1Nc1cccc(C(F)(F)F)c1	nt	nt	nt	i	nt	nt
SMILES	TDP1 cell noCPT	Gal4-VP16 FLuc	ELG1 repair inh	ALOX12 inh	TDP1 cell CPT	RORgamma inh
CCCc1ccc(Oc2c(-c3ccc(O)c(C)c3O)n[nH]c2C)cc1	?	?	?	i	i	17.8µM
COc1ccc(C2CC(c3cccc(Br)c3)=NN2c2ccc(S(N)(=O)=O)cc2)cc1 (configuration not stated)	?	nt	i	?	26µM	nt
Cc1cc(C)cc(NC(=O)c2cc(-c3ccncc3)nc3ccccc23)c1	nt	nt	nt	i	nt	nt
O=C(COc1ccc2c(=O)c(-c3ccc(Cl)cc3)coc2c1)N[C@H](CO)c1ccccc1	nt	nt	nt	i	nt	nt
Cn1c(=O)cc(SCC(=O)N2CCN(c3ccccc3F)CC2)c2ccc(Cl)cc21	?	nt	nt	i	?	nt
O=C(CSc1ncnc2ccccc12)NCCc1ccccc1	i	i	i	i	i	i
